AC50 and activity, negative = inhibition data for 94 compounds are collected here from PubChem BioAssay AID1851 (National Center for Advancing Translational Sciences (NCATS), 2009).

Several values for one entry are separate records, joined by “and”; a condition that tells them apart may be missing. Equal values may be shown once. About 4,000 (25%) of roughly 16,000 compounds were called active. About 26% were inconclusive and are not listed. Calls come from the whole dose curve; as a rule, active = well fitted curve in the direction sought with a large enough effect; inconclusive = small, poorly fitted or top-dose-only effect, or effect the other way; inactive = no such curve, though single readings can be large or run the other way. These entries were drawn from the full list. Where a structure was tested more than once in an assay, its records may differ in their call.
% is set by controls: 0 for no effect and ±100 for the full control effect.

Chain of Cytochrome P450 2C9 (Homo sapiens) (P11712 whole entry, looked up): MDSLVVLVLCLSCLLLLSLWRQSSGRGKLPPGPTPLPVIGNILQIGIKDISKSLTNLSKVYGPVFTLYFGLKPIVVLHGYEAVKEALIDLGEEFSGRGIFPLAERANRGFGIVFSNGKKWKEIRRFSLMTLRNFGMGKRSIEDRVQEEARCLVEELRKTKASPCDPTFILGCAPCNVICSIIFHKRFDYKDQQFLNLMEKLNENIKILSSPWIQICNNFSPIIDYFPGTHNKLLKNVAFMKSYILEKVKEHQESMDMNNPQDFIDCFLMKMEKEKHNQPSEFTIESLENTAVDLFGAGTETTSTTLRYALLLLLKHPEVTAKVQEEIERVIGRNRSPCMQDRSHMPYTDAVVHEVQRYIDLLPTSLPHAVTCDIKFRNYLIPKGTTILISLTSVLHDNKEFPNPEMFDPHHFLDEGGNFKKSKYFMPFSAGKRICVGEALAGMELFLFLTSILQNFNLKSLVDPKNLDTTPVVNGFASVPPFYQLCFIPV

The experiment has as its target Cytochrome P450 2C9 (Homo sapiens) (UniProt P11712). The experiment can be described thus: Cytochrome panel assay with activity outcomes. To be noted: recombinant CYP, pro-luciferin dealkylation, luminescence, p450-cyp2c9; series mostly up to 57.1 µM.
For orientation: AC50 means the concentration giving half of the maximal activity seen. As to `CCCOc1ccc(OCCNC2CCCC2)cc1`, the AC50 result is “inactive”.

`N#CCSc1nc2cc(C(=O)N3CCCC3)ccc2c(=O)n1Cc1ccccc1`: the half-maximal activity concentration (AC50) is 3.98 µM (active).

In the case of `CN(C)Cc1ccccc1-c1ccc2ncnc(N(C)Cc3ccco3)c2c1`, the activity, negative = inhibition was -5.32% [at 2.29 µM] (inactive).

Take `CCOC(OCC)P(=O)(O)CCCNCc1ccc(Cl)c(Cl)c1`: the AC50 entry is “inactive”.

Consider `COc1ccc(CCNC(=O)CC(NS(=O)(=O)c2ccc(NC(C)=O)cc2)C(C)C)cc1OC` (centres undefined), for which the concentration at half-maximal activity (AC50) is 2.51 µM (active).

Consider `COc1ccccc1CNc1ncncc1-c1cccc(C#N)c1`, for which the activity, negative = inhibition was -22.7% [at 2.29 µM] (inactive).

On to `CN(C)c1ncc2nc(-c3ccccc3)c(=O)n(C3CC3)c2n1`, for which the AC50 is 10 µM (active).

Regarding `FC(F)(F)c1nc2ccccc2nc1N/N=C/c1ccc(Cl)cc1`, the AC50 result is “inactive”.

As for `COC(=O)C(NC(=O)c1ccc(F)cc1)(Nc1ncc(S(=O)(=O)c2ccc([N+](=O)[O-])cc2)s1)C(F)(F)F` (centres undefined), the AC50 was 3.55 µM (active).

As for `NCC(=O)Nc1ccc(Cl)cc1C(=O)c1ccc[nH]1`, the activity, negative = inhibition was -20.4% [at 11.4 µM] (inactive).

With `COCCNC(=O)COc1ccc(OCCNC[C@@H](O)COc2ccccc2)cc1`, the AC50 result was “inactive”.

For `Cc1ccc(NC(=O)c2ccccc2C(=O)O)cc1C`, the activity, negative = inhibition was -16.6% [at 11.4 µM] (inactive).

Turning to `COc1cccc(-c2nccc(-n3ccnc3)n2)c1`, the activity, negative = inhibition is -24.4% [at 2.29 µM] (inactive).

`C[C@@H]1CN2[C@H](c3ccc(Br)cc3)[C@H](C)CC[C@H]2C(=O)O1`: the activity, negative = inhibition was -3.17% [at 11.4 µM] (inactive).

Consider `CCSc1ncc(/C=N/Nc2ccc(F)cc2)n1C`, for which the AC50 is 12.6 µM (active).

For the compound `Cc1scc2c1N(C(=O)CN1CCN(C)CC1)c1ccccc1NC2=O`, the AC50 entry was “inactive and 2.51 µM (active)”.

For the compound `Cc1cc(O)c(C(C)C)cc1NC(=O)Nc1cccc2ccccc12`, the activity, negative = inhibition was -7.14% [at 11.4 µM] (inactive).

For the compound `O=S(=O)(c1ccccc1)N1CCC2(CCCN(Cc3nccs3)C2)CC1`, the AC50 result is “inactive”.

Consider `CC1(C)OC(C(N)=O)C(C(N)=O)O1` (centres undefined), for which the AC50 result was “inactive”.

In the case of `NC(=O)[C@H]1CC2(CC(c3cccc(NC(=O)c4ccccc4)c3)=NO2)CN1C(=O)[C@H]1CCC(=O)N1` (some centres undefined), the AC50 entry was “inactive”.

`CC[C@@]12CCCN3CCc4c(n(c5ccccc45)C(=O)C1)[C@H]32`: the AC50 result was “inactive”.

As to `COc1ccccc1N1CCN(CCN2C(=O)c3ccccc3C(C)(C)C2=O)CC1`, the AC50 result is “inactive”.

As for `Cn1cc(-c2nc3cnc(Oc4ccccc4)nc3n(C3CC3)c2=O)c2ccccc21`, the AC50 entry was “inactive”.

Regarding `O=C(CSc1ccc(C(F)(F)F)cc1[N+](=O)[O-])Nc1ccccc1`, the AC50 entry was “inactive”.

As to `CC(=O)O[C@]1(C)N=NC2(CCCCC2)O1`, the activity, negative = inhibition is 16.8% [at 11.4 µM] (inactive).

In the case of `N[C@@H](C(=O)O)c1cc(O)ccc1Cl`, the AC50 entry is “inactive”.

As to `O=C1C2CCC(C(O)C2)N1Cc1ccccc1` (centres undefined), the AC50 result is “inactive”.

For `CC(C)COP(=O)(OCC(C)C)C(O)c1ccccc1F` (centres undefined), the AC50 result was “inactive”.

For `N/C(=N\OC(=O)c1cc(-c2ccccc2)nc2ccccc12)c1ccc(Cl)cc1`, the concentration at half-maximal activity (AC50) was 3.98 µM (active).

Take `COc1cccc(C(C(=O)Nc2ccc(F)cc2)N(C(=O)Cn2nnc3ccccc32)C2CC2)c1` (centres undefined): the AC50 is 12.6 µM (active).

Turning to `Cc1ccc(Sc2nc(C)cc(C)c2S(C)(=O)=O)cc1`, the AC50 is 3.55 µM (active).

As for `CCN1CCc2c(sc(N)c2C(N)=O)C1`, the AC50 result is “inactive”.

In the case of `Cn1c(=O)c2[nH]c(CCCc3ccc([N+](=O)[O-])cc3)nc2n(C)c1=O`, the activity, negative = inhibition was 1.93% [at 11.4 µM] (inactive).

Regarding `O=C(CSc1nc2ccccc2o1)Nc1nc2ccccc2s1`, the concentration at half-maximal activity (AC50) was 3.98 µM (active).

Consider `Cc1ccc(NC(=O)CSc2nnc(-c3ccncc3)o2)cc1`, for which the AC50 is 3.55 µM (active).

With `COCCn1c(=O)c(-c2cc(F)cc(F)c2)nc2cncnc21`, the AC50 result was “inactive”.

`O=C(COc1ccc(/C=N/NC(=O)c2ccccc2)cc1)Nc1ccc([N+](=O)[O-])cc1`: the AC50 result is “inactive”.

As to `COc1cccc(Nc2nc(-c3ccc(O)cc3)cs2)c1`, the concentration at half-maximal activity (AC50) is 3.98 µM (active).

Regarding `COc1ccc(-c2cc(C(F)(F)F)nc(N3CCN(C)CC3)n2)cc1OC`, the AC50 entry is “inactive”.

On to `CCN(CC)CCOC(=O)C1(C2CCCCC2)CCCCC1`, for which the activity, negative = inhibition is -17.7% [at 25.6 µM] (inactive).

For the compound `O=C(NCc1ccccc1)c1ccc2c(c1)C(=O)N(CC1CCCO1)C2=O` (centres undefined), the AC50 entry is “inactive”.

Take `CCc1cc2c(nc1CC)CCN(CC/C(C)=N/O[C@@H](C)c1cn([C@@H]3COC[C@@H]3O)nn1)C2`: the activity, negative = inhibition was 18.9% [at 11.4 µM] (inactive).

On to `O=C(Nc1cccc2ncccc12)c1cccc(F)c1`, for which the AC50 entry was “inactive”.

With `O=C(NNc1nc2ccccc2s1)C1CC1`, the AC50 result is “inactive”.

In the case of `CO/N=C(\C)CCN1CCCc2nc(C)c(C)cc21`, the activity, negative = inhibition is -0.836% [at 11.4 µM] (inactive).

As to `Cc1ccccc1-n1c(=O)cc(N2CC(C)OC(C)C2)[nH]c1=O` (centres undefined), the AC50 entry was “inactive”.

As for `CCOC(=O)N1CCN(C(=O)c2ccc3c(=O)n(-c4ccc(OC)cc4)c(=S)[nH]c3c2)CC1`, the AC50 result was “inactive”.

Turning to `CN(C)c1ncc2ncc(=O)n(CCc3ccccc3)c2n1`, the concentration at half-maximal activity (AC50) was 6.31 µM (active).

Turning to `O=C(c1ccncc1)N1CCC2(CCCN(Cc3ccncc3)C2)CC1`, the AC50 is 5.01 µM (active).

For the compound `COc1ccccc1CN1CCCC2(CCN(C(=O)c3c(C)noc3C)CC2)C1`, the AC50 entry was “inactive”.

Take `NCCCCCCCCCCN`: the AC50 result is “inactive”.

For `c1ccc(Nc2ncnc3ccc(-c4cccnc4)cc23)cc1`, the activity, negative = inhibition is 5.26% [at 2.29 µM] (inactive).

`Cc1cc(NCCO)c2ccccc2n1`: the AC50 result is “inactive”.

As for `O=[n+]1c2c(n([O-])c3cc(F)c(F)cc31)CCCC2`, the AC50 entry was “inactive”.

As to `O=C(Nc1ncc(Cc2cccc(Cl)c2)s1)c1cccs1`, the AC50 is 11.2 µM (active).

In the case of `CCc1ccc(N(C(=O)c2csnn2)C(C(=O)NCc2ccccc2)c2ccco2)cc1` (centres undefined), the AC50 was 14.1 µM (active).

Turning to `O=C1CCCc2ccccc2N1Cc1ccccc1Cl`, the AC50 was 10 µM (active).

`COc1cccc(-c2cc(NCc3ccc(OC)cc3OC)ncn2)c1`: the activity, negative = inhibition is -18.3% [at 2.29 µM] (inactive).

For the compound `O=C(c1ccco1)N1CCC[C@@]2(CCN(c3cccc(-c4ccccc4)c3)C2)C1`, the concentration at half-maximal activity (AC50) was 5.01 µM (active).

`Cc1ncc([N+](=O)[O-])n1CC(=O)NCc1ccccc1`: the AC50 entry is “inactive”.

Regarding `O=C(N/N=C/c1c[nH]c2ccccc12)c1ccn(Cc2ccc(Cl)cc2Cl)n1`, the half-maximal activity concentration (AC50) was 1.26 µM (active).

`O=c1oc2cc(N=Cc3ccc4c(c3)OCO4)ccc2c2ccccc12`: the activity, negative = inhibition is -21.1% [at 11.4 µM] (inactive).

As to `Cn1cccc1C(=O)N1CCC2(CC1)CCN(c1cccc(-c3ccccc3)c1)CC2`, the AC50 result is “inactive”.

Turning to `O=C1C=C(c2cccs2)CC(c2cccs2)C1n1cnc([N+](=O)[O-])c1` (centres undefined), the half-maximal activity concentration (AC50) is 14.1 µM (active).

Consider `c1nc(NCCN2CCOCC2)c2cc(-c3ccc4c(c3)OCO4)ccc2n1`, for which the activity, negative = inhibition was 6.81% [at 2.29 µM] (inactive).

As to `CC[C@H]1CC[C@H]2[C@@H]3CC=C4C[C@H](OC(C)=O)[C@@H](N)C[C@@]4(C)[C@H]3CC[C@@]12C`, the activity, negative = inhibition was 13.7% [at 11.4 µM] (inactive).

In the case of `COc1cccc(-c2ccc3ncnc(N(C)C)c3c2)c1`, the activity, negative = inhibition is -9.73% [at 2.29 µM] (inactive).

With `N#C/C(=C\c1ccc(O)c(O)c1)C(=O)OCCc1cccs1`, the concentration at half-maximal activity (AC50) was 15.8 µM (active).

On to `COc1ncc2nc(-c3ccccc3)c(=O)n(C)c2n1`, for which the AC50 result is “inactive”.

Turning to `CCOC(=O)c1c(C(C)(C)C)oc2ccc(O)cc12`, the AC50 was 20 µM (active).

With `O=C(CNS(=O)(=O)c1ccc(Br)s1)N1CCC(N2CCCCC2)CC1`, the AC50 entry is “inactive”.

In the case of `CC1Cc2ccccc2N1C(=O)CSCC(=O)O` (centres undefined), the AC50 result was “inactive”.

For the compound `COc1cc2nc(SCc3ccc(Cl)cc3Cl)n(Cc3cccs3)c(=N)c2cc1OC`, the AC50 is 2.51 µM (active).

Take `c1cc(-c2sc(-c3ccncc3)c(-c3ccncc3)c2-c2ccncc2)ccn1`: the AC50 is 2 µM (active).

On to `CSc1ccccc1NC(=O)CSCc1ccc(C)cc1`, for which the concentration at half-maximal activity (AC50) was 10 µM (active).

On to `Cc1ccc(-c2cc(C(=O)NN=C3CCCC3)c3ccccc3n2)cc1`, for which the concentration at half-maximal activity (AC50) is 12.6 µM (active).

Turning to `COCCn1c(=O)c(-c2cccs2)nc2cnc(N(C)C)nc21`, the AC50 entry was “inactive”.

As to `Cc1cc(C)nc(NN2C(=O)/C(=C/c3ccccc3)SC2=S)n1`, the AC50 result is “inactive”.

In the case of `COc1cc(OC)c2nc(C)c3c(c2c1)N(c1ccc(O)cc1)CC3`, the AC50 result is “inactive”.

With `C[N+](C)(C)CC(=O)O`, the AC50 entry is “inactive”.

`CN(CCO)Cc1ncccc1O`: the activity, negative = inhibition was -2.29% [at 11.4 µM] (inactive).

In the case of `Cc1ccc(-[n+]2cc(=O)o[nH]2)cc1`, the activity, negative = inhibition was 2.87% [at 11.4 µM] (inactive).

Take `CCOc1ccc(C2C(C(=O)O)c3ccccc3C(=O)N2CCN2CCOCC2)cc1` (centres undefined): the AC50 result was “inactive”.

Regarding `O=C(NC(=S)N(Cc1ccccc1)Cc1ccccc1)c1ccccc1F`, the AC50 is 0.891 µM (active).

In the case of `CC(=O)NCCNc1ccnc(-c2ccccc2C)n1`, the activity, negative = inhibition is 7.25% [at 2.29 µM] (inactive).

As for `O=C(c1csnn1)N1CCC2(CCCN(c3ccc(-c4ccccc4)cc3)C2)CC1`, the AC50 entry was “inactive”.

Consider `Cc1ccc(/C=N/n2c(-c3cccs3)n[nH]c2=S)cc1`, for which the half-maximal activity concentration (AC50) was 1.58 µM (active).

As to `COCCn1c(=O)c(-c2cccc(F)c2)nc2cncnc21`, the AC50 entry is “inactive”.

Regarding `O=c1cnc2cnc(N3CCOCC3)nc2n1CCc1ccccc1`, the AC50 is 10 µM (active).

Take `Cc1ccc(/C=N/NC(=O)c2cccs2)cc1[N+](=O)[O-]`: the half-maximal activity concentration (AC50) is 3.98 µM (active).

On to `COc1ccc2c(c1)nc(SCC(=O)c1ccc(Br)s1)n2C`, for which the AC50 is 15.8 µM (active).

For the compound `CC(NC(=O)c1cccc(F)c1)C(c1cccs1)N1CCN(C)CC1` (centres undefined), the AC50 result was “inactive”.

Take `O=[N+]([O-])c1ccc2ncccc2c1CCc1c([N+](=O)[O-])ccc2ncccc12`: the activity, negative = inhibition was 13% [at 11.4 µM] (inactive).

For `CCCCNc1nc(-c2ccccc2)c(C(=O)OCC)cc1C#N`, the concentration at half-maximal activity (AC50) is 3.16 µM (active).
